# Results taken from PubChem BioAssay AID686978 (National Center for Advancing Translational Sciences (NCATS), 2013).
# Among all 420,000 compounds or so, about 64,000 (15%) were called active. Not shown: some 27% with an inconclusive outcome. Calls follow the shape of the dose curve; as a rule, active = well fitted inhibition curve with a large enough effect; inconclusive = small, poorly fitted or top-dose-only effect; inactive = flat fitted curve, though single readings scatter. Only a sample is shown. A call without a number means that no potency is given here.
# Assay: qHTS for Inhibitors of human tyrosyl-DNA phosphodiesterase 1 (TDP1): qHTS in cells in absence of CPT; also: nearly all actives have a fitted effect of over 55% in size
# Conditions: DT40 Tdp1-/- hTDP1 cells, no CPT, ATP luminescence, 48 h; activity change, negative = growth inhibition: at 46.2 µM (top of the series)
# Method in brief: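 Growth of hTDP1-complemented DT40 Tdp1-knockout cells is measured by ATP luminescence after at least 48 hr compound exposure at 37 °C, with DMSO substituting for the 20 nM CPT used in the parallel screen.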
# Potency is read from the fitted curve at half-maximal effect.
row,SMILES,Potency
1,COc1cc(Cl)c(C)cc1Nc1nnc(-n2nc(C)cc2C)c2ccccc12,inactive
2,Cn1c(=O)c(=O)n(C)c2cc(S(=O)(=O)CCC(=O)N3CCCCC3)ccc21,inactive
3,Cc1cc(C)c2cc(C#N)c(N3CCNCC3)nc2c1,18.4 µM (active)
4,CC1CCN(C(=O)c2ccc(S(=O)(=O)Cc3cc(F)ccc3F)c([N+](=O)[O-])c2)CC1,16.4 µM (active)
5,Cn1c(SCC(=O)NC2CCCCC2)nnc1-c1ccc(N)cc1,inactive
6,Cn1cc(CCC(=O)NC2CC2)c2ccccc21,inactive
7,Cc1ccc(Nc2nc3ccccc3nc2-n2nc(C)cc2C)c(Cl)c1,inactive
8,CN(C(=O)c1ccno1)c1nnc(-c2cccnc2)s1,inactive
9,O=C(O)CSCNC(=O)CC12CC3CC(CC(C3)C1)C2,inactive
10,CCOc1cc(C(=O)O)ccc1OCCOc1ccccc1,inactive
11,C#CC(C)(C)NC(=O)CSc1nc2c(c(=O)n(C)c(=O)n2C)n1CCCC,inactive
12,O=C(O)c1cccc(S(=O)(=O)Nc2ccc(O)cc2Sc2nc3ccccc3s2)c1,inactive
13,Cc1nnsc1C(=O)N/N=C/c1cccc(C(F)(F)F)c1,inactive
14,COCCn1c(=O)c(-c2cccs2)nc2cncnc21,inactive
15,COc1cc(OC)cc(C(=O)NCC(=O)OCC(=O)NC(C)CCc2ccccc2)c1 (centres undefined),inactive
16,Cc1nc2ccccc2n1C(=O)N1CCOCC1,inactive
17,Cc1c(C=O)n(C)n(-c2ccccc2)c1=O,inactive
18,Cc1cccc(C(=O)NCC(=O)OCC(=O)N(C)CC(=O)Nc2ccccc2Cl)c1,inactive
19,COc1ccc(CNC(=O)COc2ccccc2C(=O)c2cnn(-c3ccccc3)c2)cc1OC,14.6 µM (active)
20,O=C(NC(=S)Nc1ccc(S(=O)(=O)N2CCOCC2)cc1)c1ccccc1[N+](=O)[O-],inactive
21,CCCCN1CC(c2nc3ccccc3n2CCCCOc2ccc(C)cc2C)CC1=O (centres undefined),5.8 µM (active)
22,CCOc1ccc(S(=O)(=O)NCCC(=O)NCC(C)(C)N2CCOCC2)cc1,inactive
23,O=C(CN1C(=O)COc2ccccc21)NCCN1CCc2ccccc2C1,inactive
24,O=C(CNC1CCCCC1)NCC1(c2ccccc2)CCCC1,23.1 µM (active)
25,Cc1ccc2cccc(S(=O)(=O)N3CCN(c4ccccc4F)CC3)c2n1,inactive
26,CC(=C/c1ccccc1)/C=N/NC(=O)c1cc(C)oc1C,inactive
27,O=C(NCc1ccccc1Cl)c1csc2c1CCCCC2,inactive

row,SMILES,Potency
1,CC(Sc1nncn1C)C(=O)Nc1ccccc1-c1ccccc1 (centres undefined),inactive
2,COc1ccc(NC(=O)c2cc(=O)[nH]c3ccccc23)cc1S(=O)(=O)N1CCOCC1,inactive
3,CCOC(=O)/C(C#N)=C\c1c(C)cc(C)c(COC(C)=O)c1C,inactive
4,CCCOC(=O)c1c(NC(=O)c2cc3nc(-c4ccc(OC)cc4)cc(C(F)(F)F)n3n2)sc2c1CCCC2,inactive
5,COCCNC(=S)N1CCC(NC(=O)C23CC4CC(CC(C4)C2)C3)CC1,inactive
6,COc1ccc(S(=O)(=O)N2CCOCC2)cc1NC(=O)Cc1coc2cc(C)ccc12,inactive
7,CCOc1cc(/C=C(\C#N)C(=O)Nc2ccccc2C)ccc1OCc1cc(=O)n2nc(CC)sc2n1,inactive
8,CCOC(=O)CCCN1CC(O)=C(c2nc3ccccc3s2)C1=N,inactive
9,O=C(O)c1ccc(CSc2nc3cccnc3n2Cc2cccc(F)c2)cc1,inactive
10,Cc1ccc(S(=O)(=O)Nc2ccc3ncccc3c2)cc1,9.2 µM (active)
11,CC(C)c1ccc(NC(=S)NNc2ccc(Cl)c(C(=O)O)c2)cc1,inactive
12,Cc1cnc(NC(=O)CSc2nnc(-c3ccccc3)n2Cc2ccccc2)s1,inactive
13,CCN(CCCCOC(=O)c1ccc(OC)c(OC)c1)C(C)Cc1ccc(OC)cc1 (centres undefined),inactive
14,COc1ccc(S(=O)(=O)Nc2ccc(S(=O)(=O)N3CCCCC3)cc2)cc1OC,inactive
15,CCOc1ccc(CNC(=O)C2CCCN(c3nnc(C)c4c(C)n(-c5ccccc5)nc34)C2)cc1 (centres undefined),18.4 µM (active)
16,CCOc1cc(/C=N/O)ccc1OCc1ccccc1F,inactive
17,CCOCCCNC(=O)Cc1cc(=O)[nH]c(=O)[nH]1,inactive
18,CCC1(C2CCN(C(=O)c3cccc(F)c3F)CC2)NC(=O)N(CCc2scnc2C)C1=O (centres undefined),inactive
19,CCOc1ccc(C(O)Cn2c(=N)n(CCN3CCCCC3)c3ccccc32)cc1 (centres undefined),23.1 µM (active)
20,CCOC(=O)Cn1c(N)c(C(=O)OC)sc1=S,inactive
21,CC1CCc2c(c3ccccc3[nH]c2=O)O1 (centres undefined),inactive
22,NC(=O)CN1CCCC1c1ccc2c(c1)OCCO2 (centres undefined),inactive
23,CC(=O)OCC(=O)[C@@]1(O)CCC2C3CCC4=CC(=O)CC[C@@]4(C)[C@]3(F)C(O)C[C@]21C (some centres undefined),inactive
24,CN(C)C(=O)N=NC(=O)N(C)C,9.2 µM (active)
25,O=C(COc1nc2ccccc2nc1N1CCOCC1)NCC(F)(F)F,inactive
26,C=CCOc1nc2c(c(=O)n(C)c(=O)n2C)n1Cc1ccc(Cl)cc1Cl,14.6 µM (active)
27,CCN(CC)Cc1c(C(=O)OC)nnn1-c1nonc1N,inactive
